Source: the supplement of paper PMC11732987, “Enantioselective OTUD7B fragment discovery through chemoproteomics screening and high-throughput optimisation” (Communications Chemistry, 2025)
A number with no mark means an inactive call.

Columns and labels:
Test in all cases: log2 ratio of Biotin-Ahx-Ub-VS probe labelling (fragment/DMSO); higher = less target engagement (more negative = stronger competition), active = hit call of the paper (q ≤ 0.05, log2 ratio ≤ -1)
Conditions in all cases: compound concentration: 200 uM; treatment time: 3 h
ALG13 = biological target: T1, ALG13 (UniProt Q9NP73)
T1 sequence (whole entry): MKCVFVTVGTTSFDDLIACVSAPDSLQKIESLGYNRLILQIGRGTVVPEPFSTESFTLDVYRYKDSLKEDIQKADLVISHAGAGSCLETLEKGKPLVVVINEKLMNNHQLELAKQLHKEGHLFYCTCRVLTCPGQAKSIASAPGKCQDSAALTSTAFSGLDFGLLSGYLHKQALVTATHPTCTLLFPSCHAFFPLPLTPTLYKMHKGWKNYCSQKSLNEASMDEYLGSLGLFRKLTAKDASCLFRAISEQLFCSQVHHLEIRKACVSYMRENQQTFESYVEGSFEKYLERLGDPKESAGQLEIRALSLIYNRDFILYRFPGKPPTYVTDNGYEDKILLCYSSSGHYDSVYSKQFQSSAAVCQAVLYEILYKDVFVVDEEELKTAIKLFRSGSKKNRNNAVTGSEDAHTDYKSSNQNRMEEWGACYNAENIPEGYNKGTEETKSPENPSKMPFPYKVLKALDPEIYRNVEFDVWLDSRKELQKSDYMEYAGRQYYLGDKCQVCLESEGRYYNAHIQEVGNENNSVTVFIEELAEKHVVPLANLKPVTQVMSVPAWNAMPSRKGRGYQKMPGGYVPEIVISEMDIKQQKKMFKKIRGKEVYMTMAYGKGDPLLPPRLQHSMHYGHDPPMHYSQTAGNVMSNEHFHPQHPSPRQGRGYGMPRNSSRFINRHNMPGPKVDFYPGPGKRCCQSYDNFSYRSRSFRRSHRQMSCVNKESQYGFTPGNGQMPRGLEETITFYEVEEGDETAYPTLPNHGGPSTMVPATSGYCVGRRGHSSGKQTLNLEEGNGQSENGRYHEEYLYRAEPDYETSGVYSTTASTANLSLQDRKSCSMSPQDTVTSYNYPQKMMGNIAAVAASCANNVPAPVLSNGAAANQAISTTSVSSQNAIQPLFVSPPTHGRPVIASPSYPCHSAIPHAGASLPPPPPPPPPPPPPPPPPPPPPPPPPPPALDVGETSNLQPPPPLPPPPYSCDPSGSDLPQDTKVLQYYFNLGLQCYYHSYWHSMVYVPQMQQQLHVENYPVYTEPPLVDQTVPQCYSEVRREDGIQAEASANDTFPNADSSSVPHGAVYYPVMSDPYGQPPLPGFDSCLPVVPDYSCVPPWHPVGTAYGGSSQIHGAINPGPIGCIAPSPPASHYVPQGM
Outline: (§1)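 Lysate from HEK293T cells, 495 µg per sample in Tris/CHAPS/IGEPAL buffer with protease inhibitors, was treated for 3 h in triplicate with fragment at 200 µM or vehicle. Biotin-Ahx-Ub-VS was next added at 0.5 µM final for 1 h. The labelled DUBs were enriched with NeutrAvidin, digested with LysC and trypsin, and run by diaPASEF LC-MS/MS, with values given as average log2 fragment/vehicle ratios by unpaired t-test on global-median-normalised Spectronaut quantities of proteins with ≥2 unique peptides.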

ATXN3 = ATXN3 (UniProt P54252)
Outline: as §1

BAP1 = biological target: T2, BAP1 (UniProt Q92560)
T2 sequence (whole entry): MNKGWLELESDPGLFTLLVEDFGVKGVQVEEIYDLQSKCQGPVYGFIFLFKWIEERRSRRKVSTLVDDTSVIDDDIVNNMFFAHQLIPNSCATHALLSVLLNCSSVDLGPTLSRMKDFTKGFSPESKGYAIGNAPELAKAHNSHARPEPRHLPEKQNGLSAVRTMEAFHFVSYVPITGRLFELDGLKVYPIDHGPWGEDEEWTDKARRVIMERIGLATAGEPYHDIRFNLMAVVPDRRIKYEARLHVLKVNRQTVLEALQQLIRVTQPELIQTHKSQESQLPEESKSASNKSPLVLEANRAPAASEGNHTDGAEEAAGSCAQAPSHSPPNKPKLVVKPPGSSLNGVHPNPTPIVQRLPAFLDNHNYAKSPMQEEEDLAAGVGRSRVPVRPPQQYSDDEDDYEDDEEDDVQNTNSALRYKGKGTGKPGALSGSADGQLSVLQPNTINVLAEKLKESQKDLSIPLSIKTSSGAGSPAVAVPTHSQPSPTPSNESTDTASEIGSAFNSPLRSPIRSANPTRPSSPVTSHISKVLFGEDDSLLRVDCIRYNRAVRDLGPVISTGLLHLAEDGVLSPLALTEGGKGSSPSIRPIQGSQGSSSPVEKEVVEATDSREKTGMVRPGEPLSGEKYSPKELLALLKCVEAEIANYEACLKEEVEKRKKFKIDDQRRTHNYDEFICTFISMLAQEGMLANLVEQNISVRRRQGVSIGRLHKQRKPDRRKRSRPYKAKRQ
Outline: as §1

EIF3F = EIF3F (UniProt O00303)
Outline: as §1

EIF3H = EIF3H (UniProt O15372)
Outline: as §1

FAM105A = biological target: T3, FAM105A (UniProt Q9NUU6)
T3 sequence (whole entry): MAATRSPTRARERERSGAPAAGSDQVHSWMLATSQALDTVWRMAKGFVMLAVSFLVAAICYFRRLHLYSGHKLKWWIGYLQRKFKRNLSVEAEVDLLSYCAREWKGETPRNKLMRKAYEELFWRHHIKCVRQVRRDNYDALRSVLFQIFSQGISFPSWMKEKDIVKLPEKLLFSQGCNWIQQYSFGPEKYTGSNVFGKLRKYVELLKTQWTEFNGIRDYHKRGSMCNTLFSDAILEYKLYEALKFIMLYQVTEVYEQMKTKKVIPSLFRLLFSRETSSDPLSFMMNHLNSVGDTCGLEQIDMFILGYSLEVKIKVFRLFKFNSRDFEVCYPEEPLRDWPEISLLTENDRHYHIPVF
Outline: as §1

OTUB1 = OTUB1 (UniProt Q96FW1)
Outline: as §1

OTUD4 = biological target: T4, OTUD4 (UniProt Q01804)
T4 sequence (whole entry): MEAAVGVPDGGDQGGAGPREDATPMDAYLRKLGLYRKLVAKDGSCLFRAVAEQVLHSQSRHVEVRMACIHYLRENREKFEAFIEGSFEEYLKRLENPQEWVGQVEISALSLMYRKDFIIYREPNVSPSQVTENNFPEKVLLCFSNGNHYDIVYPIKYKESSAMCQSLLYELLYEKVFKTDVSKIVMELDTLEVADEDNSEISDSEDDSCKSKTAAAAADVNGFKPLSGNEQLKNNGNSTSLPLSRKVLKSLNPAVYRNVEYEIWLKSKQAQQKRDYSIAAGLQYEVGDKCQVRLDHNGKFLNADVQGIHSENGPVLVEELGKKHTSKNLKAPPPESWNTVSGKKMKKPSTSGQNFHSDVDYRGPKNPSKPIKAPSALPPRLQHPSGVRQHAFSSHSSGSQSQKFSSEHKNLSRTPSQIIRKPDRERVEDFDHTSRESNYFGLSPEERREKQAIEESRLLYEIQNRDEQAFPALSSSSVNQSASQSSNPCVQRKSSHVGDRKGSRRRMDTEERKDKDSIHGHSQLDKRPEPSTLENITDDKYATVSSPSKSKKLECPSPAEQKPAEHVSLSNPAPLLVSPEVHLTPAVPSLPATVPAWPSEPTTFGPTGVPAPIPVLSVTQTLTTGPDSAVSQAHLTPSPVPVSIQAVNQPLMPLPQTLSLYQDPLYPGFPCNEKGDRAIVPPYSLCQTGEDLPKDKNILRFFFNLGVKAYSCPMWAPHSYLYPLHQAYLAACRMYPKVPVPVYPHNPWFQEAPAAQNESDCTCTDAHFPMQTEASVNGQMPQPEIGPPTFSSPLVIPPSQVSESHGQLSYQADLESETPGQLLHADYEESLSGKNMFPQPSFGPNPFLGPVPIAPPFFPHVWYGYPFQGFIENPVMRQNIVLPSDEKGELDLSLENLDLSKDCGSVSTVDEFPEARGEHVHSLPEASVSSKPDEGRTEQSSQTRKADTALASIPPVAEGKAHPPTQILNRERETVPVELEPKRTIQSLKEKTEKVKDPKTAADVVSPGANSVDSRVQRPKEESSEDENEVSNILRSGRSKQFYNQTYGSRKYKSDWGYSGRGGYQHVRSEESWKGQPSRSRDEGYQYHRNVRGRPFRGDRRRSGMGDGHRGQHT
Outline: as §1

OTUD5 = biological target: T5, OTUD5 (UniProt Q96G74)
T5 sequence (whole entry): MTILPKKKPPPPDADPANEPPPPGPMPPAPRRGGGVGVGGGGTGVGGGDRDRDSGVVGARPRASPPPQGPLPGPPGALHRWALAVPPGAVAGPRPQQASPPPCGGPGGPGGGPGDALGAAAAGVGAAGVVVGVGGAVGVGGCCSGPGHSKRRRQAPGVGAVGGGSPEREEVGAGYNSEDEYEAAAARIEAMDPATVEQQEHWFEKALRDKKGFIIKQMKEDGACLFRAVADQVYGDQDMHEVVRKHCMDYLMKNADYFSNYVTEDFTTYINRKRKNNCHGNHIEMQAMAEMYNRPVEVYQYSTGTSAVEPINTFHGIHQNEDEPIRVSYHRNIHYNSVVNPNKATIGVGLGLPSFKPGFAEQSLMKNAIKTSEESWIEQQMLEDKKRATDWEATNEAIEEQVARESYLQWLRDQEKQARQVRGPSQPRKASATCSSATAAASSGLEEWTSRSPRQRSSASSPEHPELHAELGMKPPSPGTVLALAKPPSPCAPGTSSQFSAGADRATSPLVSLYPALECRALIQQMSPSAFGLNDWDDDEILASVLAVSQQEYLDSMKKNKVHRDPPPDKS
Outline: as §1

Sequence of ATXN3 (P54252 whole entry): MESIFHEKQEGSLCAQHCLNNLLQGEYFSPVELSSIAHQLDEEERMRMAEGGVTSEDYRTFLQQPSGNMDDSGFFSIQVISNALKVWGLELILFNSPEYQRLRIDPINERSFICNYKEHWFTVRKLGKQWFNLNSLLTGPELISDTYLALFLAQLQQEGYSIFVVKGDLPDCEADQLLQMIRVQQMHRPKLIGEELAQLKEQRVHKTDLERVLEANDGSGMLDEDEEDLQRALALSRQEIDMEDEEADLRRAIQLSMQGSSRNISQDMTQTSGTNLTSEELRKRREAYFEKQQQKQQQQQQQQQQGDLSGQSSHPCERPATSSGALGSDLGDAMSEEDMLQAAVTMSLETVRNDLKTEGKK
Sequence of OTUB1 (Q96FW1 whole entry): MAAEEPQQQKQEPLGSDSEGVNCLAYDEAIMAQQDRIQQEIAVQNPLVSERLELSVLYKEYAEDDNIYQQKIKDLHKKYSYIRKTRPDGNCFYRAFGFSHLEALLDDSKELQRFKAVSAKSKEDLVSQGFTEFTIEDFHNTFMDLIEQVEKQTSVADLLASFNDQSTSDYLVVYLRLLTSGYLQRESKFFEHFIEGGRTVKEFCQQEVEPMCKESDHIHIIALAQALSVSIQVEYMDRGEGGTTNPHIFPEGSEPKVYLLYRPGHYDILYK
Sequence of EIF3F (O00303 whole entry): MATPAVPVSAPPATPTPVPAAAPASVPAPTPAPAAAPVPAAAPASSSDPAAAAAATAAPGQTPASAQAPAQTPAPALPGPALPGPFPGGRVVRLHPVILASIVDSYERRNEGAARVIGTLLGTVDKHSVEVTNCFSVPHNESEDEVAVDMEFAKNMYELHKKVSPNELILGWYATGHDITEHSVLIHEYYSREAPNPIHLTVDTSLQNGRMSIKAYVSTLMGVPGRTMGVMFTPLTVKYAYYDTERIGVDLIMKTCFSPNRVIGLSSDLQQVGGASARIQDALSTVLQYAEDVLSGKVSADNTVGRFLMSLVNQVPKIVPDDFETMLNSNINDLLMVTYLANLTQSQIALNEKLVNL
Sequence of EIF3H (O15372 whole entry): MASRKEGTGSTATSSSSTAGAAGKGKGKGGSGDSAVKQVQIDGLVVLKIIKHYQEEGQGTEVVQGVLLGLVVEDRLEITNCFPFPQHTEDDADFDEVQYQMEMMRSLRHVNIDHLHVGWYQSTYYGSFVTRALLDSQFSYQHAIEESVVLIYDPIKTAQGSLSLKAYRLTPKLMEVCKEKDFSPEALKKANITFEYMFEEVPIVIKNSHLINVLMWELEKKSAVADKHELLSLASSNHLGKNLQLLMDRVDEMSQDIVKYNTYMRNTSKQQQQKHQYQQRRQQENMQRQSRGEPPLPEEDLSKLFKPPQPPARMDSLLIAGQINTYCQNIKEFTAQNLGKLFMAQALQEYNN

Row | SMILES | log2 ratio of Biotin-Ahx-Ub-VS probe labelling (ALG13) | log2 ratio of Biotin-Ahx-Ub-VS probe labelling (ATXN3) | log2 ratio of Biotin-Ahx-Ub-VS probe labelling (BAP1) | log2 ratio of Biotin-Ahx-Ub-VS probe labelling (EIF3F) | log2 ratio of Biotin-Ahx-Ub-VS probe labelling (EIF3H) | log2 ratio of Biotin-Ahx-Ub-VS probe labelling (FAM105A) | log2 ratio of Biotin-Ahx-Ub-VS probe labelling (OTUB1) | log2 ratio of Biotin-Ahx-Ub-VS probe labelling (OTUD4) | log2 ratio of Biotin-Ahx-Ub-VS probe labelling (OTUD5)
1 | O=C(CCl)Nc1cc2c(cc1Cl)OCCO2 | -0.314 | 0.00781 | -3.65 (active) | -0.138 | 0.0273 | 0.123 | 0.157 | -0.327 | -0.173
2 | O=C(CCl)N1CCc2nc[nH]c2C1c1ccc(Cl)cc1 (configuration not stated) | -0.0235 | -0.508 | -1.65 (active) | -0.277 | 0.263 | 0.102 | 0.00111 | -0.508 | -1.26 (active)
3 | Cc1noc(N2CCN(C(=O)CCl)CC2)n1.Cl | -0.0651 | -0.811 | -0.867 | 0.106 | -0.241 | 0.317 | 0.11 | -0.163 | -0.0833
